# Laboratory results taken from ChEMBL document CHEMBL2218924, “A broad activity screen in support of a chemogenomic map for kinase signalling research and drug discovery” (Biochem J, 2013).
# What was measured:
# [1] = target: MAP kinase-activated protein kinase 2 (Homo sapiens) (UniProt P49137); settings: at 10 µM
# [2] = target: MAP kinase-activated protein kinase 3 (Homo sapiens) (UniProt Q16644); settings: at 10 µM
# [3] = target: Serine/threonine-protein kinase MARK1 (Homo sapiens) (UniProt Q9P0L2); settings: at 1 µM
# [4] = target: Serine/threonine-protein kinase MARK1 (Homo sapiens) (UniProt Q9P0L2); settings: at 10 µM
# [5] = target: Maternal embryonic leucine zipper kinase (Homo sapiens) (UniProt Q14680); settings: at 1 µM
# Chain of Maternal embryonic leucine zipper kinase (Homo sapiens) (Q14680 whole entry, looked up): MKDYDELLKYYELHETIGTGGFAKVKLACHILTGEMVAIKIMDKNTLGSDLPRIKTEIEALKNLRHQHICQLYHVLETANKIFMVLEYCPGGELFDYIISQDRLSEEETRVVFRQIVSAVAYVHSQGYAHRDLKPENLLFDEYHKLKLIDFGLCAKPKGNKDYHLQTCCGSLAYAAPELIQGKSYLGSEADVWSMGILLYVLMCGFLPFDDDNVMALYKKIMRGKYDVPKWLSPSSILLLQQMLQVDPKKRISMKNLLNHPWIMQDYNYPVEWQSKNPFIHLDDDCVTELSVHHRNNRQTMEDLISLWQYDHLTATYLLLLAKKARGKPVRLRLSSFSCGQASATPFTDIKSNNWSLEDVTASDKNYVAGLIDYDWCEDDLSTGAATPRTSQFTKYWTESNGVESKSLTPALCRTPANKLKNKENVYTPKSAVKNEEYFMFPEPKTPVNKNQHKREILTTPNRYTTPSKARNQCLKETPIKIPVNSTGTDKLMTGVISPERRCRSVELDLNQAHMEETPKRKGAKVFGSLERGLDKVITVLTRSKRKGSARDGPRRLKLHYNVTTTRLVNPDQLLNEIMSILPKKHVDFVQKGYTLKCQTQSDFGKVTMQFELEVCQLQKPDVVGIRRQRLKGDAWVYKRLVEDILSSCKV
# [6] = target: Maternal embryonic leucine zipper kinase (Homo sapiens) (UniProt Q14680); settings: at 10 µM
# [7] = target: Misshapen-like kinase 1 (Homo sapiens) (UniProt Q8N4C8); settings: at 1 µM
# [8] = target: Misshapen-like kinase 1 (Homo sapiens) (UniProt Q8N4C8); settings: at 10 µM
# [9] = target: T1, Dual specificity mitogen-activated protein kinase kinase 6 (Homo sapiens) (UniProt P52564); settings: at 1 µM
# T1 sequence (whole entry): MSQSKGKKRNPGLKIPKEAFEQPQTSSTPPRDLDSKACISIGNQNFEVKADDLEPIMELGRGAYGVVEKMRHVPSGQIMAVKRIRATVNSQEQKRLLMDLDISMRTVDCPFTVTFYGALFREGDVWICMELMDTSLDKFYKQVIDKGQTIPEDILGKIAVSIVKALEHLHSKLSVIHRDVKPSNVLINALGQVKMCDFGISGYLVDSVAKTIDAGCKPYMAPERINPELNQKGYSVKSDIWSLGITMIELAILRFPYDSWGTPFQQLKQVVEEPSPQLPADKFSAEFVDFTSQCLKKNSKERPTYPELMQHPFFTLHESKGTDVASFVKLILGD
# [10] = target: T1, Dual specificity mitogen-activated protein kinase kinase 6 (Homo sapiens); settings: at 10 µM
# [11] = target: T2, Dual specificity mitogen-activated protein kinase kinase 7 (Homo sapiens) (UniProt O14733); settings: at 10 µM
# T2 sequence (whole entry): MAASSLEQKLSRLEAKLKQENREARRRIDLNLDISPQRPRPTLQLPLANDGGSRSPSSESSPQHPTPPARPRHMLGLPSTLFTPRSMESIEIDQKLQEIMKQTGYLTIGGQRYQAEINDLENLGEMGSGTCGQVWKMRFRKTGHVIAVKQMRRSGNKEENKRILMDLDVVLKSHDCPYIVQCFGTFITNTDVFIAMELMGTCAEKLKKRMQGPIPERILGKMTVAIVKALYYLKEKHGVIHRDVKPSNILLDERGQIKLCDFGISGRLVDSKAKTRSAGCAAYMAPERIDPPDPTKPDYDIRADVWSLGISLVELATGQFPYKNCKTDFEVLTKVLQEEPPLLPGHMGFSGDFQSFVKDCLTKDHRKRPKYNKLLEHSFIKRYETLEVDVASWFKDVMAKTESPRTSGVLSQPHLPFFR
# [12] = target: Myosin light chain kinase, smooth muscle (Homo sapiens) (UniProt Q15746); settings: at 1 µM
# Chain of Myosin light chain kinase, smooth muscle (Homo sapiens) (Q15746 whole entry): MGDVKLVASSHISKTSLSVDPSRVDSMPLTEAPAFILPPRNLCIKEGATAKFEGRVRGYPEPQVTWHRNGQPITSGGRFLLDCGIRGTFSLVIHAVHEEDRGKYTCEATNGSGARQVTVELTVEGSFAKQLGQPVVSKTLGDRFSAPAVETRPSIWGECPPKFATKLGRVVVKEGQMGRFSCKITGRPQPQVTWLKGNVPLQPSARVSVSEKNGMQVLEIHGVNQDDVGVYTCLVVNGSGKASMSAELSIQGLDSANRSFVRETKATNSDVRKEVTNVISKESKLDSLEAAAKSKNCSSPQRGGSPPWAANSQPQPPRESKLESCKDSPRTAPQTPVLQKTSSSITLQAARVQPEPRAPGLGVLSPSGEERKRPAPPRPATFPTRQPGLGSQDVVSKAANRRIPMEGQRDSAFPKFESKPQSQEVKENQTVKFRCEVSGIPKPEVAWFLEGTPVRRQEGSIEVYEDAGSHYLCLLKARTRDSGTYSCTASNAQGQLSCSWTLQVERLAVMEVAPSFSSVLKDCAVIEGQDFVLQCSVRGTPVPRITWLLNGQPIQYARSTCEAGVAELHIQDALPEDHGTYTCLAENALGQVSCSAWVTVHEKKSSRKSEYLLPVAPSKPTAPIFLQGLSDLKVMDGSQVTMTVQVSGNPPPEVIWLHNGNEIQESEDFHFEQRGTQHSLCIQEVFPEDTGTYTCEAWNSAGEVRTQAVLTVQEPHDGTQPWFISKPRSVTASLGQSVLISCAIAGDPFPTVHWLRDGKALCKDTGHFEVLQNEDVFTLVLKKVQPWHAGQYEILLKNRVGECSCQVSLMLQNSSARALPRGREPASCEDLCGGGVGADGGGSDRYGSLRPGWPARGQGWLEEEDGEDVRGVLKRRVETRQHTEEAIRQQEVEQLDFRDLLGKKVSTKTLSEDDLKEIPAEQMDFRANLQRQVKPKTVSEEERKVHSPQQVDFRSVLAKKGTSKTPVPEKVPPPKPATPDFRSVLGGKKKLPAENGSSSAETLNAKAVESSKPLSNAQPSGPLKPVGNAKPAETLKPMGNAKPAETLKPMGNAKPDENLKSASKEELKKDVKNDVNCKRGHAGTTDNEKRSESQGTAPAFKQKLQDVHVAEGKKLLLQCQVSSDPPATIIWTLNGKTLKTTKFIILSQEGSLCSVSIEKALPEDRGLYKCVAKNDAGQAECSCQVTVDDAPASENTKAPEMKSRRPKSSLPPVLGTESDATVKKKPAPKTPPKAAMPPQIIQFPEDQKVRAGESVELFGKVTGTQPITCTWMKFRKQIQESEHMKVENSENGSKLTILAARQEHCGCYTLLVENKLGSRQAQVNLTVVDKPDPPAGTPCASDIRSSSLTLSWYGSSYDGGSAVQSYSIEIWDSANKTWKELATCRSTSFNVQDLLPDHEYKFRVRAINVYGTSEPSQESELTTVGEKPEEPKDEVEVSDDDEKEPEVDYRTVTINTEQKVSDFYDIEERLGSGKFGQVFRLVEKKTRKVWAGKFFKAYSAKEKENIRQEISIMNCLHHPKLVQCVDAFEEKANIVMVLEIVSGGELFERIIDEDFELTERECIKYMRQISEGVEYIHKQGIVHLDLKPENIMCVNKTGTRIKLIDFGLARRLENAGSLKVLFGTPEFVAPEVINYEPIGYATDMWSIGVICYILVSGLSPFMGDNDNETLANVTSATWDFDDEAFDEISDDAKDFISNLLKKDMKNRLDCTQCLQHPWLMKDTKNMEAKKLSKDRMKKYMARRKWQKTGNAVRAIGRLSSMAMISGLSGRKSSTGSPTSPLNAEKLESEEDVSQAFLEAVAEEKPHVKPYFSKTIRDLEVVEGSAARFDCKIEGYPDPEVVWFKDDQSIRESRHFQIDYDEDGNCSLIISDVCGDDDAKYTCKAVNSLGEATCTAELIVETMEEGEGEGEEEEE
# [13] = target: Myosin light chain kinase, smooth muscle (Homo sapiens) (UniProt Q15746); settings: at 10 µM
# [14] = target: Mitogen-activated protein kinase kinase kinase 9 (Homo sapiens) (UniProt P80192); settings: at 1 µM
# Chain of Mitogen-activated protein kinase kinase kinase 9 (Homo sapiens) (P80192 whole entry, looked up): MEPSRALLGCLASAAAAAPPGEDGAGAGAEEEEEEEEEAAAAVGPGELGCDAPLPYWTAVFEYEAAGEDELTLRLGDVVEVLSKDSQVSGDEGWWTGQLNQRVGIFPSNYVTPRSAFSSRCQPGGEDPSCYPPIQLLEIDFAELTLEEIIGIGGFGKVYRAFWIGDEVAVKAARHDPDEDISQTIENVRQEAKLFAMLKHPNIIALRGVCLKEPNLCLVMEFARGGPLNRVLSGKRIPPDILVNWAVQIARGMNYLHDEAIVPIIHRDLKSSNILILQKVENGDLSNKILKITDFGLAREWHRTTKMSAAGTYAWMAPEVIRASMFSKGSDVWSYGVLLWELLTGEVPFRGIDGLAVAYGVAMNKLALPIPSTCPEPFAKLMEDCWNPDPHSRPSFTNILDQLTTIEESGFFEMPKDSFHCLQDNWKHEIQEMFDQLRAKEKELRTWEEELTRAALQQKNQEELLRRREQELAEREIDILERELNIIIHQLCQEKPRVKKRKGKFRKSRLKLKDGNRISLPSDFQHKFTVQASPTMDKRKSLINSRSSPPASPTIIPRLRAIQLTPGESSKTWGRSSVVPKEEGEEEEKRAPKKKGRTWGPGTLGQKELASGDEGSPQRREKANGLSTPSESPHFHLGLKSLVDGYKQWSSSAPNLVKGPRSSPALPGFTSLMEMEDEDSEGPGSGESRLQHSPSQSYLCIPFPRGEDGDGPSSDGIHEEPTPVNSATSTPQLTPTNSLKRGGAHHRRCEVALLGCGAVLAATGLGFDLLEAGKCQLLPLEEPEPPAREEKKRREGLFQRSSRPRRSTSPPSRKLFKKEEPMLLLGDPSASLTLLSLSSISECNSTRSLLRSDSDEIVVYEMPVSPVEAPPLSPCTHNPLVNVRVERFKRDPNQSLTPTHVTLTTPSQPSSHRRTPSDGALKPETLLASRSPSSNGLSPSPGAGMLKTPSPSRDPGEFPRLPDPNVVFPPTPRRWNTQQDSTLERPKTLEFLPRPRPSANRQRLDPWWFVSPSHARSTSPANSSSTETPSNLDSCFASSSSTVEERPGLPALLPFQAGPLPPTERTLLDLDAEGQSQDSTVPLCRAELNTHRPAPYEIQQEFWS
# [15] = target: Mitogen-activated protein kinase kinase kinase 9 (Homo sapiens) (UniProt P80192); settings: at 10 µM
# [16] = target: Serine/threonine-protein kinase MRCK alpha (Homo sapiens) (UniProt Q5VT25); settings: at 1 µM
# [17] = target: Serine/threonine-protein kinase MRCK alpha (Homo sapiens) (UniProt Q5VT25); settings: at 10 µM
# [18] = target: Dual specificity mitogen-activated protein kinase kinase 1 (Homo sapiens) (UniProt Q02750); settings: at 1 µM
# Chain of Dual specificity mitogen-activated protein kinase kinase 1 (Homo sapiens) (Q02750 whole entry): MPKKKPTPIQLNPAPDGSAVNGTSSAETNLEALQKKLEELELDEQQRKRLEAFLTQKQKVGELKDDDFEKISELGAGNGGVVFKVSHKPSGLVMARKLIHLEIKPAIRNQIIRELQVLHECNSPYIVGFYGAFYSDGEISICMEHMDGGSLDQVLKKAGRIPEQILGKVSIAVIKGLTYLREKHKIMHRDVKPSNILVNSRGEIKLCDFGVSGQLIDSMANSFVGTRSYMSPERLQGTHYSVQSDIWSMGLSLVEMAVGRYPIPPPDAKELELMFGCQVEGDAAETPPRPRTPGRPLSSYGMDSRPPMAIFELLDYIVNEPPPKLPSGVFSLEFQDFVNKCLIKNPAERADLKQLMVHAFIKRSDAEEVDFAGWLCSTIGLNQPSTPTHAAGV
# [19] = target: Dual specificity mitogen-activated protein kinase kinase 1 (Homo sapiens) (UniProt Q02750); settings: at 10 µM
# [20] = target: T2, Dual specificity mitogen-activated protein kinase kinase 7 (Homo sapiens); settings: at 1 µM
# Chain of MAP kinase-activated protein kinase 2 (Homo sapiens) (P49137 whole entry, looked up): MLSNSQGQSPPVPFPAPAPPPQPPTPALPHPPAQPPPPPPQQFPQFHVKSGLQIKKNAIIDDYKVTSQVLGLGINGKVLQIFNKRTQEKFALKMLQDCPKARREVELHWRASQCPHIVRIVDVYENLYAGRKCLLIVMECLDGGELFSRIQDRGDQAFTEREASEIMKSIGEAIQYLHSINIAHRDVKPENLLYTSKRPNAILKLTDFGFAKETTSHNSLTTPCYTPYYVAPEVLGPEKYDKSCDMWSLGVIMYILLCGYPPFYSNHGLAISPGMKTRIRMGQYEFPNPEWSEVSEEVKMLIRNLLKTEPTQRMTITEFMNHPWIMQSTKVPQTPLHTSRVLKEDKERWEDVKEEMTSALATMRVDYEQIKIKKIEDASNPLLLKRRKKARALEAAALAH
# Chain of MAP kinase-activated protein kinase 3 (Homo sapiens) (Q16644 whole entry, looked up): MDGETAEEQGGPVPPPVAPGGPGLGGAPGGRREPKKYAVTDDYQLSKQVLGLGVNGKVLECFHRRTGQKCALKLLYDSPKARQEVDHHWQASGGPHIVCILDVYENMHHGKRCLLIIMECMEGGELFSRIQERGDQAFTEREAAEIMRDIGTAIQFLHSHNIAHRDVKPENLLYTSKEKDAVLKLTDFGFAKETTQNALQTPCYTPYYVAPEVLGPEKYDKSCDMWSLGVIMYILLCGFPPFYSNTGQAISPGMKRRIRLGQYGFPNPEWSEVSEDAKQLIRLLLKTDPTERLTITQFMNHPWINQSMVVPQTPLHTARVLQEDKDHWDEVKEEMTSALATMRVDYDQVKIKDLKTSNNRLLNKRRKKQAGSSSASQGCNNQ
smiles,measurement,setting,value
c1ccc(-c2n[nH]cc2-c2ccnc3ccccc23)nc1,residual activity,[1],109%
same,residual activity,[2],125%
same,residual activity,[3],93%
same,residual activity,[4],81%
same,residual activity,[5],97%
same,residual activity,[6],82%
same,residual activity,[7],72%
same,residual activity,[8],27%
same,residual activity,[9],75%
same,residual activity,[10],48%
same,residual activity,[11],87%
same,residual activity,[12],77%
same,residual activity,[13],97%
same,residual activity,[14],100%
same,residual activity,[15],103%
same,residual activity,[16],102%
same,residual activity,[17],100%
CN(C)CCCn1cc(C2=C(c3c[nH]c4ccccc34)C(=O)NC2=O)c2ccccc21,residual activity,[1],73%
same,residual activity,[2],109%
same,residual activity,[3],65%
same,residual activity,[4],25%
same,residual activity,[18],109%
same,residual activity,[19],52%
same,residual activity,[5],41%
same,residual activity,[6],13%
same,residual activity,[7],84%
same,residual activity,[8],47%
same,residual activity,[20],79%
same,residual activity,[12],20%
same,residual activity,[13],7%
same,residual activity,[14],58%
same,residual activity,[15],13%
same,residual activity,[16],115%
same,residual activity,[17],76%
COc1cc2ncnc(Nc3ccc(Oc4ccccc4)cc3)c2cc1OC,residual activity,[1],108%
same,residual activity,[2],127%
same,residual activity,[3],83%
same,residual activity,[4],81%
same,residual activity,[18],89%
same,residual activity,[19],38%
same,residual activity,[5],76%
same,residual activity,[6],129%
same,residual activity,[7],99%
same,residual activity,[8],89%
same,residual activity,[9],79%
same,residual activity,[10],83%
same,residual activity,[20],87%
same,residual activity,[11],81%
same,residual activity,[12],72%
same,residual activity,[13],91%
same,residual activity,[14],18%
same,residual activity,[15],4%
same,residual activity,[16],103%
same,residual activity,[17],134%
COc1cc2ncc(-c3ccccc3)nc2cc1OC,residual activity,[1],80%
same,residual activity,[3],90%
same,residual activity,[4],80%
same,residual activity,[5],69%
same,residual activity,[6],60%
same,residual activity,[7],92%
same,residual activity,[8],62%
same,residual activity,[9],92%
same,residual activity,[10],92%
same,residual activity,[20],90%
same,residual activity,[11],90%
same,residual activity,[12],78%
same,residual activity,[13],86%
same,residual activity,[14],94%
same,residual activity,[15],60%
same,residual activity,[17],93%
CC[n+]1c(/C=C/N(C)c2ccccc2)n(-c2ccccc2)c2ccc(-c3nc4ccccc4s3)cc21,residual activity,[1],63%
same,residual activity,[2],86%
same,residual activity,[3],108%
same,residual activity,[4],111%
same,residual activity,[18],138%
same,residual activity,[19],95%
same,residual activity,[5],91%
same,residual activity,[6],46%
same,residual activity,[7],102%
same,residual activity,[8],84%
same,residual activity,[9],80%
same,residual activity,[10],133%
same,residual activity,[20],108%
same,residual activity,[11],107%
same,residual activity,[12],80%
same,residual activity,[13],34%
same,residual activity,[14],105%
same,residual activity,[15],103%
same,residual activity,[16],99%
same,residual activity,[17],122%
Cn1nc2c3c(cccc31)C(=O)c1ccccc1-2,residual activity,[1],73%
same,residual activity,[2],66%
same,residual activity,[3],76%
same,residual activity,[4],62%
same,residual activity,[18],95%
same,residual activity,[19],91%
same,residual activity,[5],67%
same,residual activity,[6],59%
same,residual activity,[7],93%
same,residual activity,[8],80%
same,residual activity,[10],70%
same,residual activity,[20],84%
same,residual activity,[11],53%
same,residual activity,[12],65%
same,residual activity,[13],49%
same,residual activity,[14],74%
same,residual activity,[15],28%
same,residual activity,[16],108%
same,residual activity,[17],99%
Ic1cccc(CSc2nnc(-c3ccncc3)o2)c1,residual activity,[1],67%
same,residual activity,[2],82%
same,residual activity,[3],4%
same,residual activity,[4],5%
same,residual activity,[18],69%
same,residual activity,[19],77%
same,residual activity,[5],24%
same,residual activity,[6],13%
same,residual activity,[7],98%
same,residual activity,[8],95%
same,residual activity,[9],100%
same,residual activity,[10],77%
same,residual activity,[20],70%
same,residual activity,[11],94%
same,residual activity,[12],84%
same,residual activity,[13],68%
same,residual activity,[14],90%
same,residual activity,[15],88%
same,residual activity,[16],123%
same,residual activity,[17],87%
COc1cc2ncnc(Nc3ccc(NC(=O)c4ccccc4)cc3)c2cc1OC,residual activity,[1],98%
same,residual activity,[2],93%
same,residual activity,[3],105%
same,residual activity,[4],95%
same,residual activity,[5],77%
same,residual activity,[6],50%
same,residual activity,[8],92%
same,residual activity,[10],97%
same,residual activity,[20],92%
same,residual activity,[11],74%
same,residual activity,[12],77%
same,residual activity,[13],96%
same,residual activity,[14],72%
same,residual activity,[15],22%
same,residual activity,[16],105%
N#CC(C#N)=C(N)/C(C#N)=C/c1ccc(O)cc1,residual activity,[1],87%
same,residual activity,[3],89%
same,residual activity,[4],75%
same,residual activity,[5],70%
same,residual activity,[6],78%
same,residual activity,[7],89%
same,residual activity,[8],88%
same,residual activity,[9],91%
same,residual activity,[10],99%
same,residual activity,[20],94%
same,residual activity,[12],68%
same,residual activity,[13],85%
same,residual activity,[14],99%
same,residual activity,[15],97%
same,residual activity,[16],90%
same,residual activity,[17],76%
Oc1ccc(-c2nc(-c3ccc(F)cc3)c(-c3ccncc3)[nH]2)cc1,residual activity,[1],105%
same,residual activity,[2],102%
same,residual activity,[3],95%
same,residual activity,[4],97%
same,residual activity,[18],90%
same,residual activity,[19],104%
same,residual activity,[5],92%
same,residual activity,[6],46%
same,residual activity,[7],91%
same,residual activity,[8],49%
same,residual activity,[9],12%
same,residual activity,[10],-1%
same,residual activity,[20],80%
same,residual activity,[11],57%
same,residual activity,[12],111%
same,residual activity,[13],80%
same,residual activity,[14],54%
same,residual activity,[15],12%
same,residual activity,[16],116%
same,residual activity,[17],103%
Cc1ccc(NC2=CC(=O)c3sc(C)nc3C2=O)cc1,residual activity,[1],87%
same,residual activity,[2],61%
same,residual activity,[3],87%
same,residual activity,[4],80%
same,residual activity,[18],99%
same,residual activity,[19],116%
same,residual activity,[5],95%
same,residual activity,[6],85%
same,residual activity,[7],106%
same,residual activity,[8],94%
same,residual activity,[10],104%
same,residual activity,[20],74%
same,residual activity,[11],101%
same,residual activity,[12],101%
same,residual activity,[13],82%
same,residual activity,[14],98%
same,residual activity,[15],90%
same,residual activity,[16],95%
same,residual activity,[17],91%
Cc1cc(Nc2nc(-c3ccccc3)nc3ccccc23)n[nH]1,residual activity,[3],66%
same,residual activity,[4],26%
same,residual activity,[19],67%
same,residual activity,[5],46%
same,residual activity,[6],7%
same,residual activity,[7],61%
same,residual activity,[8],14%
same,residual activity,[9],101%
same,residual activity,[10],71%
same,residual activity,[20],72%
same,residual activity,[11],58%
same,residual activity,[12],55%
same,residual activity,[13],9%
same,residual activity,[14],4%
same,residual activity,[15],1%
same,residual activity,[16],122%
same,residual activity,[17],110%
CCC(=O)Nc1ccc2ncnc(Nc3cccc(Br)c3)c2c1,residual activity,[1],95%
same,residual activity,[2],88%
same,residual activity,[3],84%
same,residual activity,[4],90%
same,residual activity,[18],93%
same,residual activity,[19],92%
same,residual activity,[5],90%
same,residual activity,[6],96%
same,residual activity,[7],83%
same,residual activity,[8],82%
same,residual activity,[9],77%
same,residual activity,[10],108%
same,residual activity,[20],94%
same,residual activity,[11],89%
same,residual activity,[12],68%
same,residual activity,[13],82%
same,residual activity,[14],89%
same,residual activity,[15],78%
same,residual activity,[16],109%
same,residual activity,[17],101%
Cc1ccc(S(=O)(=O)/C=C/C#N)cc1,residual activity,[1],74%
same,residual activity,[2],85%
same,residual activity,[3],90%
same,residual activity,[4],89%
same,residual activity,[18],105%
same,residual activity,[19],95%
same,residual activity,[5],96%
same,residual activity,[6],100%
same,residual activity,[7],111%
same,residual activity,[8],104%
same,residual activity,[9],124%
same,residual activity,[10],94%
same,residual activity,[20],93%
same,residual activity,[11],77%
same,residual activity,[12],95%
same,residual activity,[13],85%
same,residual activity,[14],97%
same,residual activity,[15],97%
same,residual activity,[16],86%
same,residual activity,[17],95%
